Screening data as filed in PubChem.
An excerpt weighted towards active compounds, which were near 0.71% of everything screened.
Epigenetic derep – regulators of epigenetic silencing causing reporter derepression in mouse cells. hit rate 0.2% among 280,000. AID 1865. Potency, µM (highest dose often 53.9 µM), for inactives: at the top dose GFP activation, actives largely listed as activators. murine LDR cells, GFP reporter derepression, 30 h; note: potency is the fitted concentration of half-maximal effect; % of control where 0% means no effect; nearly all actives have a fitted effect of over 60% in size
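Derepression of a silenced CMV-GFP reporter in murine LDR cells is scored by enumerating GFP-positive cells with a laser-scanning microplate cytometer after 30 hours of treatment at 37 C.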
GoLoco inh red – blocks human Gai1 binding to RGS12 GoLoco peptide, red readout; Gai1:RGS12 GoLoco peptide FP, rhodamine, 10 min; Potency, µM (highest dose often 61.6 µM), inactives show at the top dose activity, negative = inhibition, usual class: inhibitors; hit rate 0.44% among 230,000; AID 880; active = well fitted inhibition curve with a large enough effect, not every such curve was filed as active; inactive = no such curve, though single readings can be large or run the other way; note: potency is the fitted concentration of half-maximal effect; % is set by controls: 0 for no effect and ±100 for the full control effect; nearly all actives have a fitted effect of over 30% in size
TexasRed fluor – alters Texas Red total fluorescence, flagging assay interference | TRb/SRC2 Texas Red total fluorescence interference | Potency, µM (highest dose often 106 µM), without a hit: top-dose fluorescence change, negative = quenching | hit rate 0.29% among 280,000 | AID 1479; active = well fitted curve in either direction with a large enough effect; inconclusive = small, poorly fitted or top-dose-only effect; note: potency is the fitted concentration of half-maximal effect; % is set by controls: 0 for no effect and ±100 for the full control effect
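Human TRb ligand-binding domain at 0.6 uM with 20 nM Texas Red SRC2 peptide in Tris buffer containing 1 uM T3 and 5% DMSO, incubated with compound 5 h at ambient temperature. Total fluorescence (555/632 nm) calculated as parallel + 2 × perpendicular.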
CBFb-RUNX1 inh – CBF-beta/RUNX1 interaction disruption; Q01196+Q13951; AlphaScreen CBFb-His/RUNX1-biotin binding, biochemical; Potency, µM (highest dose often 59.8 µM), without a hit: at the highest dose activity, negative = inhibition, usual class: inhibitors; 230,000 tested, under 10 active; AID 1477; note: % of control where 0% means no effect
Target sequence (Q01196 whole entry, looked up): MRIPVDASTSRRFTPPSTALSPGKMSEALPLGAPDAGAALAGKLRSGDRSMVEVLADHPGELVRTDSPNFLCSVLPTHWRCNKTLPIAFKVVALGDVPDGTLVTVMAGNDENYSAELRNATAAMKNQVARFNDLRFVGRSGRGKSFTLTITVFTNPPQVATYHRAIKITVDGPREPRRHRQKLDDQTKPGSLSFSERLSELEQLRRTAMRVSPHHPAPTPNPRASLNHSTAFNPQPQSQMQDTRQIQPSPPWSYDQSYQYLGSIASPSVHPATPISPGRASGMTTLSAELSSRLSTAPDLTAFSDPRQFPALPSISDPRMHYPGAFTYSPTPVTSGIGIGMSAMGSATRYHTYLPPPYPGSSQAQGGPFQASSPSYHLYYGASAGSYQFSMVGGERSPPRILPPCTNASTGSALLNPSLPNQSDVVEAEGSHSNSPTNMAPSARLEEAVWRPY
Target sequence (Q13951 whole entry, looked up): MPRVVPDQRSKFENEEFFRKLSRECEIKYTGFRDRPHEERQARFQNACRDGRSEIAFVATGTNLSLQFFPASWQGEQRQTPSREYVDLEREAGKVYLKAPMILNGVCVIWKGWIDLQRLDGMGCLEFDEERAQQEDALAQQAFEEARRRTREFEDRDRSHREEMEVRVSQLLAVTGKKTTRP
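Interaction loss through any mechanism counts as activity. Pre-formed complex of His-CBF-beta and biotin-RUNX1 (30 nM apiece) is incubated with compound 15 min, then with 50 ng nickel and 50 ng streptavidin beads for 90 min before AlphaScreen detection.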
TRb SRC2 PPI – inhibitors of human thyroid hormone receptor beta-SRC2 interaction; hit rate 0.065% among 280,000; AID 1469; TRbeta-SRC2 peptide binding, fluorescence polarization; receptor liganded with 1 µM T3; Potency, µM (top dose mostly 106 µM), for inactives: at the top dose activity change, negative = inhibition, usual class: inhibitors; P10828;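 note: potency is the fitted concentration of half-maximal effect; plate controls were bound peptide for no effect and peptide without receptor for full effect; nearly all actives have a fitted effect of over 50% in size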
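TRb LBD 0.6 uM + Texas Red SRC2 peptide 20 nM, 1 uM T3, Tris buffer w/ 5% DMSO; compound pinned, 5 h RT; FP read ex 555/em 632; normalized to unbound and bound controls.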
An asterisk follows results filed as active; ? = inconclusive; . = not tested or not shown; ! = not confirmed by another sample; [ ] = dose if it differs, or a comment. Unless noted, calls come from the whole dose curve; as a rule, active = well fitted curve in the direction sought with a large enough effect; inconclusive = small, poorly fitted or top-dose-only effect, or another doubt; inactive = no such curve, though single readings can be large; an effect the other way counts as inactive or inconclusive.

SMILES	Epigenetic derep	GoLoco inh red	TexasRed fluor	CBFb-RUNX1 inh	TRb SRC2 PPI
O=C1C=CC(=O)C=C1	7%	1.8µM*!	-6%	16%	-4%
CNC(=O)Oc1cc(C)cc(C(C)C)c1	.	.	-3%[201 µM]	.	0%[201 µM]
CN1CCN(c2ccc(F)cc2N)CC1	-1%	15%	-2%	5%	-5%
Cc1ccc(O)cc1	-1%	-4%	-1%	-6%	-2%
N[C@H](Cc1ccc2oc3cc(=O)c4ccccc4c-3nc2c1)C(=O)O	.	3.5µM*	.	.	.
O=C(Cc1cc(=O)[nH][nH]1)N/N=C/c1ccccc1Cl	1%	5%	1413µM*[quencher]	-1%	-9%
CN1CCN(c2ccccc2N)CC1	0%	25µM*	15%	5%	-22%
COC(=O)[C@@H]1[C@@H](O)[C@@]2(O)c3c(OC)cc(OC)cc3O[C@@]2(c2ccc(OC)cc2)[C@H]1c1ccccc1	3.5µM*	.	0%[11.2 µM]	7%[13.1 µM]	5%[11.2 µM]
C[n+]1c2cc(N)ccc2cc2ccc(N)cc21	0.79µM*	-42%	0%	26%	12%
C=CC(=O)OCC(CC)(COC(=O)C=C)COC(=O)C=C	.	.	4%[201 µM]	.	-10%[201 µM]
N[C@@H](Cc1cc(Br)c(O)c(Br)c1)C(=O)O	-1%	11µM*!	0%	2%	-1%
COC(=O)N(C(=O)N1COC2(C(=O)OC)Cc3cc(Cl)ccc3C2=N1)c1ccc(OC(F)(F)F)cc1 (configuration not stated)	.	.	-2%[201 µM]	.	4%[201 µM]
N#Cc1c[nH]cc1-c1cccc2c1OC(F)(F)O2	.	.	-8%[201 µM]	.	0%[201 µM]
Cc1c(COC(=O)C2C(/C=C(\Cl)C(F)(F)F)C2(C)C)cccc1-c1ccccc1 (configuration not stated)	.	.	0%[201 µM]	.	-5%[201 µM]
COc1ccc(CCNCc2sccc2C)cc1OC	1%	25µM*	-1%	-9%	-6%
CCNc1nc(Cl)nc(NC(C)(C)C)n1	.	.	0%[201 µM]	.	-3%[201 µM]
O=C1NC(=O)N(c2ccccc2)C(=O)/C1=C/C=C/c1ccco1	1%	26%	10%	-24%	-2%
CNC(=O)OCCc1nccn1C	-3%	0%	-1%	9%	3%
CCC[CH2][Sn]([CH2]CCC)([CH2]CCC)[CH2]CCC	.	.	1%[201 µM]	.	7%[201 µM]
CC(C)N1C(=O)CC2(CC[N+](C)(CCOC(=O)C(O)(c3ccccc3)c3ccccc3)CC2)C1=O (configuration not stated)	2%	16µM*	0%	2%	4%
O=C(NC(=O)c1c(F)cccc1F)Nc1ccc(OC(F)(F)C(F)OC(F)(F)F)c(Cl)c1 (configuration not stated)	.	.	3%[201 µM]	.	0%[201 µM]
O=C1c2cccc3cccc(c23)C(=O)N1/N=C/c1c(O)n(-c2ccccc2)c(=O)[nH]c1=O	1%	16µM*	0%	-3%	-2%
CCOP(=O)(OCC)C(NC(=O)c1ccccc1C)C(Cl)(Cl)Cl (configuration not stated)	11%	-12%	3.2µM*[quencher]	-19%	0%[53 µM]
CCCCC/C=C\C/C=C\C/C=C\C/C=C\CCCC(=O)Nc1ccc(O)cc1	1%	2%	1%	15%	0%
CCCCCCCCCCCC#N	.	.	2%[201 µM]	.	5%[201 µM]
SMILES	Epigenetic derep	GoLoco inh red	TexasRed fluor	CBFb-RUNX1 inh	TRb SRC2 PPI
CCOc1ccc(-c2nc3cc(NC(=O)COc4cccc(C)c4)ccc3o2)cc1	3%	.	14µM*[quencher]	.	?
Cc1nn(-c2cc(NS(C)(=O)=O)c(Cl)cc2Cl)c(=O)n1C(F)F	.	.	-1%[201 µM]	.	-4%[201 µM]
CCNc1nc(Cl)nc(NC(C)(C)C#N)n1	.	.	-1%[201 µM]	.	-1%[201 µM]
CCOS(=O)(=O)OCC	.	.	1%[201 µM]	.	5%[201 µM]
C[C@@H]1O[C@H](C[N+](C)(C)C)CS1	-1%	32µM*	0%	-4%	-2%
O=C1C=CC(=O)C(Cl)=C1	3%	1.8µM*	-8%	.	-1%
CCOP(=O)(OCC)OC(Cl)C(Cl)(Cl)Cl (configuration not stated)	.	.	3%[201 µM]	.	-4%[201 µM]
COc1cccc2c1C(=O)c1c(O)c3c(c(O)c1C2=O)C[C@](O)(/C(C)=N\O)C[C@@H]3O[C@H]1C[C@H](N)[C@@H](O)[C@H](C)O1	.	0.63µM*	.	.	.
C1CC[CH]([Sn]([CH]2CCCCC2)[CH]2CCCCC2)CC1	.	.	1%[201 µM]	.	7%[201 µM]
CC[n+]1c(SC)ccc2cc(OC)ccc21	0%	10µM*	-1%	-3%	-1%
CNC(=O)Oc1cc(C)c(SC)c(C)c1	.	.	2%[201 µM]	.	3%[201 µM]
